Usually inhibition stands for the drop in the measured response relative to a control, in per cent.

Experiment [1] concerns the target Tyrosine-protein kinase Fer (Homo sapiens) (UniProt P16591). Particulars: at 1 µM.
Experiment [2] concerns the target Tyrosine-protein kinase Fes/Fps (Homo sapiens) (UniProt P07332). Conditions: at 0.1 µM.
The target is the same in experiment [3]. Conditions: at 1 µM.
For experiment [4], the target named is Fibroblast growth factor receptor 1 (Homo sapiens) (UniProt P11362). Conditions: at 0.1 µM.
Experiment [5] shares this target. Conditions: at 1 µM.
The target in experiment [6] is Fibroblast growth factor receptor 2 (Homo sapiens) (UniProt P21802). Particulars: at 0.1 µM.
For experiment [7] the target is unchanged. Particulars: at 1 µM.
In experiment [8] the target is Fibroblast growth factor receptor 3 (Homo sapiens) (UniProt P22607). Particulars: at 0.1 µM.
For experiment [9] the target is unchanged. Particulars: at 1 µM.
Experiment [10] has as its target Fibroblast growth factor receptor 4 (Homo sapiens) (UniProt P22455). Particulars: at 0.1 µM.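 Further: values are mean percent inhibition of FGFR4.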

Fibroblast growth factor receptor 2 (Homo sapiens), sequence (P21802 22-821 limits assumed): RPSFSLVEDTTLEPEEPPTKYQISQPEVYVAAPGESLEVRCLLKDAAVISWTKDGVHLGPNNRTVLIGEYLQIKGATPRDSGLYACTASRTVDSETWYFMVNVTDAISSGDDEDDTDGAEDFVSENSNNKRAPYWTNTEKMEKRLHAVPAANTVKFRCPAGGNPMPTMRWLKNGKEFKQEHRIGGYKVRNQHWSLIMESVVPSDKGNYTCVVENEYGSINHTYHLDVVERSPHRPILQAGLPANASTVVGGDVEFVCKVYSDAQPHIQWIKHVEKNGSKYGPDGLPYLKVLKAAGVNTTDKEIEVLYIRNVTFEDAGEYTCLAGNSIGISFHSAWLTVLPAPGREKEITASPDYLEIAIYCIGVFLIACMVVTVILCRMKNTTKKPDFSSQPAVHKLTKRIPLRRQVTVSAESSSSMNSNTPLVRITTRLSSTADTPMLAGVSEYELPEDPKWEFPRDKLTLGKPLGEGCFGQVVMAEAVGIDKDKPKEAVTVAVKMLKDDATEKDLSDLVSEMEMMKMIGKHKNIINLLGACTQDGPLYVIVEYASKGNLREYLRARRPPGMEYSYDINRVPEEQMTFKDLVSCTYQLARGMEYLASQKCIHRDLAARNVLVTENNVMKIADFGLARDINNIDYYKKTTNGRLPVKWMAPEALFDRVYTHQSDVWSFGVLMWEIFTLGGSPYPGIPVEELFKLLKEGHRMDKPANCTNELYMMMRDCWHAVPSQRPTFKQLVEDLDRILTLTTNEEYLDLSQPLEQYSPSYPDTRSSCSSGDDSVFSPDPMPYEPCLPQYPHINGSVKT
Tyrosine-protein kinase Fer (Homo sapiens), sequence (P16591 whole entry, looked up): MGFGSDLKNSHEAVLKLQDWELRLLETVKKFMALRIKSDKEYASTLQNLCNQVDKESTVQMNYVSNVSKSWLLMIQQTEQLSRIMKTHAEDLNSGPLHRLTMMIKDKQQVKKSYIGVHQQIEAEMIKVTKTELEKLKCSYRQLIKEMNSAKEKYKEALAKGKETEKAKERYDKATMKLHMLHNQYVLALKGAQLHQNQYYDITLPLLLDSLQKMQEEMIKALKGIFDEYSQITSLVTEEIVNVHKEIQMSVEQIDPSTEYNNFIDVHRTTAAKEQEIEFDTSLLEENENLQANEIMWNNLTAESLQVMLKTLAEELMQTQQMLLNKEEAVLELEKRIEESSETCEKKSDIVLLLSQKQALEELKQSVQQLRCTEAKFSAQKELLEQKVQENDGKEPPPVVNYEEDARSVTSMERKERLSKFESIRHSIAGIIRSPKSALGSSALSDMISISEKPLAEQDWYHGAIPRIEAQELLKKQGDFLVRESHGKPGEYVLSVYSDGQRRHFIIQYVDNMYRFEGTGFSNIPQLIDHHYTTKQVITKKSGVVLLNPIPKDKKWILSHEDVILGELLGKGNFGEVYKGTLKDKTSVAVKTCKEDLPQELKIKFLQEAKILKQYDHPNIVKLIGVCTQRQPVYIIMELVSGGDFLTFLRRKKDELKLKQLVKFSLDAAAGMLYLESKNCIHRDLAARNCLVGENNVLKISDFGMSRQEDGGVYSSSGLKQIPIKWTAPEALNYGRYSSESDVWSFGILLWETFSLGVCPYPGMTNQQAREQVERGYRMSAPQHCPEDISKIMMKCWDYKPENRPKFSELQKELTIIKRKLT
Fibroblast growth factor receptor 4 (Homo sapiens), sequence (P22455 22-802 limits assumed): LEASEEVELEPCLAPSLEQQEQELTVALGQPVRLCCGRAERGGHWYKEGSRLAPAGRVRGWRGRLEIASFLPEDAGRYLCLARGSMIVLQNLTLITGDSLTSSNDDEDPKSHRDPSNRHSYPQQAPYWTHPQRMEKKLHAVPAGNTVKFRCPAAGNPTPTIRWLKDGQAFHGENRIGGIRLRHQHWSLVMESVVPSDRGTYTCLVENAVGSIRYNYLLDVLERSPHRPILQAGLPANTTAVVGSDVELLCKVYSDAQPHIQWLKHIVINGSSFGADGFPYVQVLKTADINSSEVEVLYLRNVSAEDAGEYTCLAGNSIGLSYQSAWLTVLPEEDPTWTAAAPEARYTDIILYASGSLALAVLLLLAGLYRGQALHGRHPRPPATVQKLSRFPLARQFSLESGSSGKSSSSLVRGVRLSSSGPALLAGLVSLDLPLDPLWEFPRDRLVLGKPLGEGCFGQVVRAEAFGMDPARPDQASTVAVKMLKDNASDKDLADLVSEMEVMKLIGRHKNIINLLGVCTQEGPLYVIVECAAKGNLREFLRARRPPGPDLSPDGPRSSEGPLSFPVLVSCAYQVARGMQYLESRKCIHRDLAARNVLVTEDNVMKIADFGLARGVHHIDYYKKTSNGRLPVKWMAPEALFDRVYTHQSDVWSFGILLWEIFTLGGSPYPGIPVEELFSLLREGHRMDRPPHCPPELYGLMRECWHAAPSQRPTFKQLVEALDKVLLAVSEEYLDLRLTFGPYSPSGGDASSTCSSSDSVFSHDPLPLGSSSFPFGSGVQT
Fibroblast growth factor receptor 1 (Homo sapiens), sequence (P11362 22-822 limits assumed): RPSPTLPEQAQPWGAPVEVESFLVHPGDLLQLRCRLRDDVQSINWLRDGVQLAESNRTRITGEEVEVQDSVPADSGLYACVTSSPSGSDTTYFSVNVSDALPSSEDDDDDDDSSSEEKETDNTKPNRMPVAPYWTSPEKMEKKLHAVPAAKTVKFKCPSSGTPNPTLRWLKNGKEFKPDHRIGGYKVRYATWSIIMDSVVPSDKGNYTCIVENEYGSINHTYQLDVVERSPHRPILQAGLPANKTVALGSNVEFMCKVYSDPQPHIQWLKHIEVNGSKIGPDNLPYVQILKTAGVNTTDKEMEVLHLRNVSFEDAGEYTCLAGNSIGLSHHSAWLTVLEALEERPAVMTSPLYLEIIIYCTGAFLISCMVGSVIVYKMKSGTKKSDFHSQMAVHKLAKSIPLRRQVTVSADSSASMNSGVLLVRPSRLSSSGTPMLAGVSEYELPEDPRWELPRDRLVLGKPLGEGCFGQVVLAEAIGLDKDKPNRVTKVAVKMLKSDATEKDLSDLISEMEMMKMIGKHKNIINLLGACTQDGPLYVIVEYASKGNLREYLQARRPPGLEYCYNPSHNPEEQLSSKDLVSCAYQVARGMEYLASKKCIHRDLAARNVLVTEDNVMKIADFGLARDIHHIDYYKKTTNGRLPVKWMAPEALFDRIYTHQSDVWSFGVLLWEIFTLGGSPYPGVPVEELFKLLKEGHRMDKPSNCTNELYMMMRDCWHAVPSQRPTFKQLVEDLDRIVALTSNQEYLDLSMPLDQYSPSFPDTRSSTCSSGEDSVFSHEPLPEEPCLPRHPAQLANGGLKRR
Tyrosine-protein kinase Fes/Fps (Homo sapiens), sequence (P07332 whole entry): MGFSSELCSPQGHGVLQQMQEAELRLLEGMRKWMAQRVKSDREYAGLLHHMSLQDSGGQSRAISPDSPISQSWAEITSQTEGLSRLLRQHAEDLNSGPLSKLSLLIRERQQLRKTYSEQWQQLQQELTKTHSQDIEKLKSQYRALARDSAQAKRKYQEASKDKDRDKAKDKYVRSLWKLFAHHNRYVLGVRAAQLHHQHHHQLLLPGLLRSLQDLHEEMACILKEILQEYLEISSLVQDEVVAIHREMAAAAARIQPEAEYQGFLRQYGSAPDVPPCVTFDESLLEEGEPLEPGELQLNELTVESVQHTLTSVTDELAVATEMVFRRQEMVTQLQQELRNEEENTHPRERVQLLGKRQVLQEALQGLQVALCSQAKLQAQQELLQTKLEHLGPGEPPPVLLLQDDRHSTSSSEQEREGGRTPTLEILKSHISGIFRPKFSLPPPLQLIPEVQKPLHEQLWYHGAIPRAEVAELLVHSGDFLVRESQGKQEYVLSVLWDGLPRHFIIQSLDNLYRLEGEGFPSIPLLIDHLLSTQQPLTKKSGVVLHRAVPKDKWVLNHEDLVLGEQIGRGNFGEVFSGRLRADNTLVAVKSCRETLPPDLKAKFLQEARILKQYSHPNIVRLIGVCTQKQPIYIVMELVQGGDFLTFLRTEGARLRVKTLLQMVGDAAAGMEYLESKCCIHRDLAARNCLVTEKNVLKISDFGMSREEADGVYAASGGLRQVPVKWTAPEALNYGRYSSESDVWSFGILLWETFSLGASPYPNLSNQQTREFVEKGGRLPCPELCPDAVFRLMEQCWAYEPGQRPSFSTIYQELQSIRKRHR
Fibroblast growth factor receptor 3 (Homo sapiens), sequence (P22607 23-806 limits assumed): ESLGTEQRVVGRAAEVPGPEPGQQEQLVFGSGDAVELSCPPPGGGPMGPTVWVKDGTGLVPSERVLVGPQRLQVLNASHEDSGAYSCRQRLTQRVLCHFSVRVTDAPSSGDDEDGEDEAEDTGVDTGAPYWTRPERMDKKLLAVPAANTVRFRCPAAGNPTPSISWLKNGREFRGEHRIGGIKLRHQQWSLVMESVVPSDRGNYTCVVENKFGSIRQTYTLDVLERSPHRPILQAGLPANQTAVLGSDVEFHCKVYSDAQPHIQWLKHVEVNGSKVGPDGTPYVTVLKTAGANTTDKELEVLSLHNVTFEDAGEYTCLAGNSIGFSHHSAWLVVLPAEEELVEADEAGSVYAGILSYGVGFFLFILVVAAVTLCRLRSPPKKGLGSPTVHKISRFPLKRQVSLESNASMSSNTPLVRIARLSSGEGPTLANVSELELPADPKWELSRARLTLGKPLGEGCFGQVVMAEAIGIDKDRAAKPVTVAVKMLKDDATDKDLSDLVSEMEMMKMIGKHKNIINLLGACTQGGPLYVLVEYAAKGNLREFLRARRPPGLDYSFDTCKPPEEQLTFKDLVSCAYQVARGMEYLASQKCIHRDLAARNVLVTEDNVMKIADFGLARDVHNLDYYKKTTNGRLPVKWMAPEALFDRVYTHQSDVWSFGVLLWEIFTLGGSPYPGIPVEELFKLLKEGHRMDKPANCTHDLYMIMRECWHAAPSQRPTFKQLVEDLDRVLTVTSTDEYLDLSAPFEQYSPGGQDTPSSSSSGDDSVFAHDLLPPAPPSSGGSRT

With `CCn1c(-c2nonc2N)nc2ccc(F)cc21`, the inhibition in experiment [1] turned out to be 7.92%; in [2], 2.98%; in experiment [3], 2.83%; in experiment [4], 3.73%; in [5] it was 10.2%; in experiment [6], 5.98%. For the same compound, the inhibition in experiment [7] is 4.55%; in [8] it was 7.35%; in [9] it was 5.83%; in [10], 2.81%.

For `CCn1c(-c2nonc2N)nc2c(C#CC(C)(C)O)nc(OCCNC)cc21`, the inhibition in experiment [1] stood at 1.17%; in experiment [2], 4.11%; in experiment [3], 4.46%; in [4] it was 6.92%; in [5], 5.9%; in experiment [6], 5.4%. The inhibition amounted to 6.92% in [7], 7.79% in [8], 3.95% in experiment [9] and 4.43% in experiment [10].

On to `COC(=O)c1cncc(/C=C/c2c(C)cc(O)cc2C)c1`, for which the inhibition in experiment [1] stood at 2%; in [2] it was 1.96%; in [3], 3.05%; in [4], 4.08%; in experiment [5], 0.61%; in experiment [6], 4.05%. In addition, the inhibition was 7.59% in experiment [7], 6.59% in [8], 4.87% in experiment [9] and -1.32% in experiment [10].

In the case of `COc1cc2ncn(-c3cc(OCc4ccccc4S(C)(=O)=O)c(C#N)s3)c2cc1OC`, the inhibition in experiment [1] turned out to be 10.3%; in [2] it was 2.71%; in [3], 3.13%; in experiment [4], 12.1%; in [5] it was 19.3%; in experiment [6], 8.86%. Further, the inhibition in experiment [7] was 31.6%; in experiment [8], 9.71%; in experiment [9], 24.1%; in experiment [10], 2%.

On to `Cc1ccc(NC(=O)CC2CC2)cc1-c1ccc(C(=O)NCC2CC2)cc1`, for which the inhibition in [1] came to 7.65%; in experiment [2] it was 2.28%; in [3] it was 4%; in [4], 5.11%; in experiment [5], 4.06%; in experiment [6] it was 1.09%. The inhibition in [7] is 4.24%; in experiment [8], 2.17%; in experiment [9], 3.92%; in [10], -2.17%.

In the case of `O=S(=O)(CCOCc1ccc(-c2ccc3ncnc(Nc4ccc(OCc5cccc(F)c5)c(Cl)c4)c3c2)o1)c1ccccc1`, the inhibition was -0.81% in [1]; 0.82% in [2]; 1.19% in [3]; 1.05% in [4]; 5.27% in experiment [5]; -0.62% in experiment [6]. For the same compound, the inhibition turned out to be 3.75% in [7], 0.41% in [8], 6.24% in [9] and 1.07% in experiment [10].

For `CN(C)c1cc2c(Nc3ccc4c(cnn4Cc4ccccc4)c3)ncnc2cn1`, the inhibition in [1] stood at 7.22%; in experiment [2], 2.58%; in experiment [3], 3.25%; in [4] it was 2.28%; in experiment [5], 4.22%; in experiment [6], 2.03%. Further, the inhibition in experiment [7] was found to be 2.51%; in experiment [8], 4.39%; in experiment [9], 4.14%; in experiment [10], 0.85%.

With `NS(=O)(=O)c1ccc(Nc2cc(-c3cccc(O)c3)n[nH]2)cc1`, the inhibition in experiment [1] turned out to be 7.21%; in experiment [2] it was 3.6%; in [3], 4.45%; in [4] it was 7.55%; in experiment [5], 14.2%; in experiment [6] it was 8.82%. Also, the inhibition in experiment [7] is 15.9%; in experiment [8], 9.15%; in experiment [9] it was 13.4%; in experiment [10], -0.72%.

Consider `NS(=O)(=O)c1cccc(Nc2cc(-c3ccc(F)cc3)n[nH]2)c1`, for which the inhibition in [1] was 6.71%; in experiment [2] it was 2.34%; in experiment [3], 2.7%; in experiment [4] it was 0.46%; in [5], 3.62%; in experiment [6], 0.78%. The inhibition in experiment [7] is 9.22%; in experiment [8] it was 8.19%; in [9], 8.88%; in experiment [10] it was 0.98%.

On to `COC(=O)c1ccc2c(c1)C(=Cc1cc(Br)c(O)c(Br)c1)C(=O)N2`, for which the inhibition is 7.48% in experiment [1]; 3.27% in experiment [2]; 4.01% in [3]; 3.15% in experiment [4]; 6.87% in experiment [5]; 7.19% in experiment [6]. Further, the inhibition was determined as 8.86% in experiment [7], 8.03% in experiment [8], 5.51% in experiment [9] and 4.35% in experiment [10].

As for `CCS(=O)(=O)c1ccc(OC)c(Nc2nccc(N(C)c3ccc4c(C)n[nH]c4c3)n2)c1`, the inhibition in experiment [1] is 34.3%; in experiment [2] it was 3.93%; in experiment [3] it was 6.48%; in [4] it was 8.89%; in experiment [5] it was 37.3%; in [6], 18.8%. For the same compound, the inhibition is 56.1% in [7], 17.4% in experiment [8], 54.7% in [9] and -0.42% in experiment [10].

With `COc1cccc(-n2nc(C)c3c(N/N=C(\C)c4ccncc4)ncnc32)c1`, the inhibition in experiment [1] was 1.89%; in experiment [2], 0.8%; in experiment [3], 0.14%; in [4] it was 1.88%; in [5], -1.01%; in [6], 3.14%. Moreover, the inhibition in [7] was -0.1%; in [8] it was 1.89%; in experiment [9], 2%; in experiment [10], 1.2%.

As to `CN(C)C(=O)O[C@@H]1CN[C@@H](C#Cc2cc3ncnc(Nc4ccc(OCc5cccc(F)c5)c(Cl)c4)c3s2)C1`, the inhibition in [1] was -0.72%; in experiment [2], -0.22%; in [3], 1.12%; in [4], -0.27%; in experiment [5], 1.69%; in experiment [6] it was 0.19%. Moreover, the inhibition is 4.88% in experiment [7], -0.96% in [8], 2.96% in [9] and -1.62% in [10].

As for `Cc1ccc2c(-c3ccnc(Nc4ccc5c(c4)OCCO5)n3)c(-c3ccc(C(F)(F)F)cc3)nn2n1`, the inhibition in experiment [1] is -0.37%; in experiment [2] it was 0.95%; in experiment [3], 0.4%; in [4], 0.28%; in experiment [5] it was 1.17%; in experiment [6] it was -1.07%. The inhibition in [7] was 0.36%; in experiment [8], -1.98%; in experiment [9], 1%; in experiment [10] it was 1.94%.

Turning to `Oc1cccc(-c2nc(-c3ccccc3)[nH]c2-c2ccncc2)c1`, the inhibition in [1] is 0.53%; in [2], 2.34%; in experiment [3] it was 1.64%; in [4] it was 1.95%; in experiment [5], 7.19%; in experiment [6], 4%. Besides, the inhibition in experiment [7] stood at 9.16%; in [8], 4.28%; in experiment [9], 5.69%; in experiment [10], 1.36%.

Consider `CCS(=O)(=O)c1ccc(OC)c(Nc2ncc(-c3cccc(OC)c3)o2)c1`, for which the inhibition was 3.8% in [1]; 1.8% in [2]; 2.42% in [3]; 9.22% in experiment [4]; 40.2% in experiment [5]; 30.9% in experiment [6]. Also, the inhibition in [7] worked out at 68.2%; in experiment [8], 28.7%; in [9] it was 70%; in experiment [10], 2.6%.

Source of the values: ChEMBL document CHEMBL1961873, “Compounds: GSK PKIS; Assays: Nanosyn kinase panel” (2012).
